Potency and outcome data for ten compounds are collected here from PubChem BioAssay (Tox21).

Assay [1] is described as follows: qHTS assay to identify aromatase inhibitors - cell viability counter screen (AID 743084;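 further: cells stimulated with testosterone during compound exposure; nearly all actives have a fitted effect of over 55% in size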; further: potency means the concentration at half of the fitted maximal effect). (qHTS replaces the single test concentration by a dilution series.)
The nature of assay [2]: qHTS assay to identify small molecule that activate the aryl hydrocarbon receptor (AhR) signaling pathway - cell viability counter screen (AID 743086). Further: nearly all actives have a fitted effect of over 45% in size. Further: potency means the concentration at half of the fitted maximal effect. In outline:
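HepG2-AhR-luc (HG2L7.5c1) cells, 4000/well, treated 24 h at 37 C with compound; viability measured as CellTiter-Fluor fluorescence after 30 min in the same wells as the luciferase read.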

Assay [3] has as its target Peroxisome proliferator-activated receptor gamma (Homo sapiens) (UniProt P37231). The assay can be described thus: qHTS assay to identify small molecule agonists of the peroxisome proliferator-activated receptor gamma (PPARg) signaling pathway (AID 743094; active means well fitted activation curve with a large enough effect in the signal ratio in the repeat runs, not every such curve was filed as active; the % refers to the signal ratio). The method, boiled down:
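Quantitative HTS agonist mode: stable HEK293H line with UAS-beta-lactamase reporter under PPARg control, 17 h compound exposure at 37C, fluorescence after 1 h FRET substrate loading at room temperature.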

Assay [4] is described as follows: qHTS assay for small molecule agonists of the antioxidant response element (ARE) signaling pathway (AID 743202; active means well fitted activation curve with a large enough effect in the signal ratio in the repeat runs, not every such curve was filed as active; the % refers to the signal ratio; further: potency means the concentration at half of the fitted maximal effect). In outline:
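Agonist mode reporter screen: HepG2 cells with ARE-controlled beta-lactamase are incubated with test compounds for 16 h at 37 C, and beta-lactamase activity is measured as fluorescence of cleaved B/G FRET substrate.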

Assay [5] in a line: qHTS assay for small molecule agonists of the antioxidant response element (ARE) signaling pathway - cell viability counter screen (AID 743203; calls by dose curve; further: nearly all actives have a fitted effect of over 55% in size; further: potency means the concentration at half of the fitted maximal effect). The method, boiled down:
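Seeded at 2,000 cells/well, ARE-bla HepG2 cells were incubated 5 hrs before compound addition. After 16 hrs of treatment at 37C with 5% CO2, CellTiter-Glo reagent was added and luminescence read 30 min later.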

Assay [6] in a line: qHTS assay for small molecule activators of the heat shock response signaling pathway - cell viability counter screen (AID 743209). Further: nearly all actives have a fitted effect of over 50% in size. Further: potency means the concentration at half of the fitted maximal effect. The method, boiled down: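 First, HSE-bla HeLa cells were seeded at 1500 cells/well and kept overnight at 37 C. Next, compounds were pinned in and incubated 5 h. After the FRET substrate step, CellTiter-Glo was added and luminescence read 30 min later.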

A short description of assay [7]: qHTS assay for small molecule activators of the heat shock response signaling pathway (AID 743210; active means well fitted activation curve with a large enough effect in the signal ratio in the repeat runs, with a control signal flat, not every such curve was filed as active; the % refers to the signal ratio;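 further: HeLa cells with beta-lactamase reporter driven by heat shock elements; series mostly up to about 63 µM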). The method, boiled down:
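Quantitative high-throughput format using an engineered HeLa line in which heat shock response elements drive beta-lactamase; after 5 h with compound, cells received a B/G FRET substrate and fluorescence was read.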

The nature of assay [8]: qHTS assay to identify small molecule agonists of the peroxisome proliferator-activated receptor delta (PPARd) signaling pathway - cell viability counter screen (AID 743211). Further: nearly all actives have a fitted effect of over 55% in size. Further: potency means the concentration at half of the fitted maximal effect. The method, boiled down: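 Tox21 library compounds, delivered in DMSO, were incubated 17 h with PPARd-bla HEK293H cells; cytotoxicity was taken from CellTiter-Glo luminescence read 30 min after reagent addition.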

For assay [9], the target named is Peroxisome proliferator-activated receptor delta (Homo sapiens) (UniProt Q03181). Nature of the assay: qHTS assay to identify small molecule agonists of the peroxisome proliferator-activated receptor delta (PPARd) signaling pathway (AID 743212; calls by dose curve). The method, boiled down: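 Quantitative high-throughput agonist screen in a HEK293H beta-lactamase reporter line under UAS control. Compounds in DMSO, at 37 C. Fluorescence read after 2 h with FRET substrate at room temperature.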

Assay [10] in a line: qHTS assay to identify small molecule antagonists of the peroxisome proliferator-activated receptor delta (PPARd) signaling pathway - cell viability counter screen (AID 743213). Further: nearly all actives have a fitted effect of over 50% in size. Further: potency means the concentration at half of the fitted maximal effect. The method, boiled down:
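Viability counter-screen, qHTS format: PPARd-bla HEK293H, L165041 300 nM final, 17 h compound exposure at 37 C, CellTiter-Glo luminescence after 30 min RT.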

Assay [11] can be described thus: qHTS assay to identify small molecule agonists of the farnesoid-X-receptor (FXR) signaling pathway - cell viability counter screen (AID 743218). Further: nearly all actives have a fitted effect of over 45% in size. Further: potency means the concentration at half of the fitted maximal effect. The method, boiled down:
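Cytotoxicity counter-screen run in parallel, same wells: FXR-UAS-bla HEK 293T cells dosed 16 h at 37 C, viability read by CellTiter-Glo luminescence after 30 min at room temperature.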

The nature of assay [12]: qHTS assay to identify small molecule antagonists of the farnesoid-X-receptor (FXR) signaling pathway - cell viability counter screen (AID 743221; active means well fitted cell-killing curve with a large enough effect in the repeat runs, not every such curve was filed as active; further: nearly all actives have a fitted effect of over 50% in size; further: potency means the concentration at half of the fitted maximal effect). In outline:
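Cytotoxicity is taken from ATP luminescence (CellTiter-Glo, 30 min, room temperature) in FXR-bla HEK 293T cells previously incubated 16 h at 37 C with compound and chenodeoxycholic acid at 50 uM final.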

Assay [13] concerns the target Vitamin D3 receptor (Homo sapiens) (UniProt P11473). The assay can be described thus: qHTS assay to identify small molecule agonists of the vitamin D receptor (VDR) signaling pathway (AID 743222; calls by dose curve). In outline:
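Quantitative HTS agonist-mode screen: compounds in DMSO were pin-transferred onto VDR-bla cells and incubated 16 h at 37C, 5% CO2. Reporter activity was detected with LiveBLAzer B/G FRET substrate after 2 h at room temperature.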

Assay [14] shares this target. Nature of the assay: qHTS assay to identify small molecule antagonists of the vitamin D receptor (VDR) signaling pathway (AID 743223; active means well fitted inhibition curve with a large enough effect in the signal ratio in the repeat runs, not every such curve was filed as active; the % refers to the signal ratio). In outline: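 Quantitative HTS in VDR-bla reporter cells stimulated with 1alpha,25-dihydroxyvitamin D3, 3 nM final. Compound exposure 16 h, 37C, 5% CO2. Read-out: beta-lactamase FRET substrate fluorescence, 2 h RT.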
Assay [15] has as its target Aryl hydrocarbon receptor (Homo sapiens) (UniProt P35869). Nature of the assay: qHTS assay to identify small molecule that activate the aryl hydrocarbon receptor (AhR) signaling pathway (AID 743085).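 Further: HG2L7.5c1 human HepG2 liver cells with stably integrated DRE-driven firefly reporter; series mostly up to about 70 µM; nearly all actives have a fitted effect of over 15% in size.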 The method, boiled down:
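A multiplexed format paired cell viability (CellTiter-Fluor fluorescence) with AhR-dependent luciferase output (ONE-Glo luminescence) in the same wells of HepG2 DRE-luc cells after 24 h compound exposure at 37C.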

A short description of assay [16]: qHTS assay to identify small molecule antagonists of the peroxisome proliferator-activated receptor gamma (PPARg) signaling pathway - cell viability counter screen (AID 743194). Further: nearly all actives have a fitted effect of over 55% in size. The method, boiled down: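 Cytotoxicity counter screen in PPARg-bla HEK293H cells, same wells as reporter assay. Compounds plus 50 nM rosiglitazone (final) for 17 h at 37 C, then viability read by CellTiter-Glo luminescence.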

In assay [17] the target is Peroxisome proliferator-activated receptor delta (Homo sapiens) (UniProt Q03181). Nature of the assay: qHTS assay to identify small molecule antagonists of the peroxisome proliferator-activated receptor delta (PPARd) signaling pathway (AID 743215; active means well fitted inhibition curve with a large enough effect in the signal ratio in the repeat runs, not every such curve was filed as active; the % refers to the signal ratio;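 further: cells stimulated with agonist L165041 at 300 nM final during compound exposure; series mostly up to about 62 µM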). The method, boiled down: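 Inhibition of L165041-driven (300 nM final) PPARd signaling is scored in HEK293H UAS-bla cells. Exposure lasts 17 h at 37 C; beta-lactamase activity is then read by FRET substrate fluorescence after 2 h at room temperature.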

Assay [18] has as its target Peroxisome proliferator-activated receptor gamma (Homo sapiens) (UniProt P37231). Nature of the assay: qHTS assay to identify small molecule antagonists of the peroxisome proliferator-activated receptor gamma (PPARg) signaling pathway (AID 743191; calls by dose curve; further: series mostly up to about 63 µM; nearly all actives have a fitted effect of over 30% in size). In outline:
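GeneBLAzer PPARg UAS-bla HEK293H cells, 5 h post-plating, exposed to compounds 17 h at 37C. LiveBLAzer B/G FRET substrate added for 1 h at room temperature; beta-lactamase reporter read by fluorescence intensity.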

Assay [19] deals with Bile acid receptor (Homo sapiens) (UniProt Q96RI1). The assay can be described thus: qHTS assay to identify small molecule antagonists of the farnesoid-X-receptor (FXR) signaling pathway (AID 743217; active means well fitted inhibition curve with a large enough effect in the signal ratio in the repeat runs, not every such curve was filed as active; the % refers to the signal ratio). In outline:
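Antagonist mode against 50 uM (final) chenodeoxycholic acid stimulation in FXR-bla HEK 293T cells, 16 h at 37 °C. Inhibition detected as reduced beta-lactamase activity via LiveBLAzer B/G FRET fluorescence after 2 h at room temperature.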

The target is the same in assay [20]. The assay can be described thus: qHTS assay to identify small molecule agonists of the farnesoid-X-receptor (FXR) signaling pathway (AID 743220; active means well fitted activation curve with a large enough effect in the signal ratio in the repeat runs, not every such curve was filed as active; the % refers to the signal ratio). In outline: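 Beta-lactamase reporter under UAS control in GeneBLAzer FXR HEK 293T cells (5000/well) measured with LiveBLAzer FRET substrate after 2 h at room temperature. Compound exposure lasted 16 h at 37C.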

Structures are written as SMILES. Values joined by “and” are separate entries in the source; they are usually repeats but may differ in a detail not shown here. Equal values may be shown once. Records with an inconclusive call do not appear. More than one record can exist for a structure, and the calls need not agree. Active and inactive are the calls of the source. Unless noted, the call rests on the fitted dose curve; in most records, active means well fitted curve in the direction sought with a large enough effect in the repeat runs; inconclusive means weak or mixed curves; inactive means no such curve, though single readings can be large; an effect the other way counts as inactive or inconclusive.

Sequence of Peroxisome proliferator-activated receptor gamma (Homo sapiens) (P37231 whole entry, looked up): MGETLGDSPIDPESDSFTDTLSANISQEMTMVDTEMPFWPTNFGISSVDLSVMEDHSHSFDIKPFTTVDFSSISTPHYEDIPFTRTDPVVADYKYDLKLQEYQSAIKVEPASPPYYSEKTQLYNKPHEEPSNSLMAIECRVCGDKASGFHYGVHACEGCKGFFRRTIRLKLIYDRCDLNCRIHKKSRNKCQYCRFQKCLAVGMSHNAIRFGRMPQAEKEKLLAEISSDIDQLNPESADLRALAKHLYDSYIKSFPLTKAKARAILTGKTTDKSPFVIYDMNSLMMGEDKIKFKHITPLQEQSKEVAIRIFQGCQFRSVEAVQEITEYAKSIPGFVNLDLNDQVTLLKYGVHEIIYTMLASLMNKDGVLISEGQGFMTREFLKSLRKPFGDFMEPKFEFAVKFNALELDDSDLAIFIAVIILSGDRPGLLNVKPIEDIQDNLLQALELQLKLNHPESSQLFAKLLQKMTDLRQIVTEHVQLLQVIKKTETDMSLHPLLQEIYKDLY
Sequence of Vitamin D3 receptor (Homo sapiens) (P11473 whole entry, looked up): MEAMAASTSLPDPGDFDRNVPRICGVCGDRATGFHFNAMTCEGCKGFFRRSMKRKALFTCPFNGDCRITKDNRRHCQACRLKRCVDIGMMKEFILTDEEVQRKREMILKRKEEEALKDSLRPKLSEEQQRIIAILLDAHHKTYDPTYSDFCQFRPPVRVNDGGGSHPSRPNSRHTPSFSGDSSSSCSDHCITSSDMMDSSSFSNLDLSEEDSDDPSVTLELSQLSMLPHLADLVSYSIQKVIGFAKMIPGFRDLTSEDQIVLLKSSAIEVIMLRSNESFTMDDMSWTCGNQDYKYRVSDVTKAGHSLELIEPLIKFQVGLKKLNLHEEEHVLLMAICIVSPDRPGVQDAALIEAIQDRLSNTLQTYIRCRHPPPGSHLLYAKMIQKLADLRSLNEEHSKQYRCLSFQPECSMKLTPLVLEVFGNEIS
Sequence of Aryl hydrocarbon receptor (Homo sapiens) (P35869 whole entry, looked up): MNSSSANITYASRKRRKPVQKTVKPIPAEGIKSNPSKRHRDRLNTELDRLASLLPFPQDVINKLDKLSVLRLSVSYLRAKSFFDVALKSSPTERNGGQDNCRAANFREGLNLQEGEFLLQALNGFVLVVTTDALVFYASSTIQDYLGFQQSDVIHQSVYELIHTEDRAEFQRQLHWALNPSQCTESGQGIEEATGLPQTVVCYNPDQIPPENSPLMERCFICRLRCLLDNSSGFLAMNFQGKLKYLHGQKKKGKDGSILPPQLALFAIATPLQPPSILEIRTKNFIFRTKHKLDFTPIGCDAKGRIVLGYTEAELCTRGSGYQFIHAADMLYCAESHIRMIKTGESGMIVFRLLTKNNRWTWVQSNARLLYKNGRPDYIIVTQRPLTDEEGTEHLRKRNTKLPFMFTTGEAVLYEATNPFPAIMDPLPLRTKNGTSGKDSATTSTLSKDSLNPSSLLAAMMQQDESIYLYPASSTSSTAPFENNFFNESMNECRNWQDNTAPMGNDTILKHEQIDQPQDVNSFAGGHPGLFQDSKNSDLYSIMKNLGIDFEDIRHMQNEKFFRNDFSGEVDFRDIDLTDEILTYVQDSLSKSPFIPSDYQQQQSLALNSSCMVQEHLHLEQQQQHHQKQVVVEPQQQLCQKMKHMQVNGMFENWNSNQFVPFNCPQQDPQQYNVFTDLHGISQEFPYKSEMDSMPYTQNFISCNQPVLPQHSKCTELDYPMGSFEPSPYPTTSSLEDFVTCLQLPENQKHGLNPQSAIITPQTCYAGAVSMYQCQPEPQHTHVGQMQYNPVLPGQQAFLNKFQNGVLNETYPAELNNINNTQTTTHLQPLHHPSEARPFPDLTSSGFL
Sequence of Bile acid receptor (Homo sapiens) (Q96RI1 whole entry, looked up): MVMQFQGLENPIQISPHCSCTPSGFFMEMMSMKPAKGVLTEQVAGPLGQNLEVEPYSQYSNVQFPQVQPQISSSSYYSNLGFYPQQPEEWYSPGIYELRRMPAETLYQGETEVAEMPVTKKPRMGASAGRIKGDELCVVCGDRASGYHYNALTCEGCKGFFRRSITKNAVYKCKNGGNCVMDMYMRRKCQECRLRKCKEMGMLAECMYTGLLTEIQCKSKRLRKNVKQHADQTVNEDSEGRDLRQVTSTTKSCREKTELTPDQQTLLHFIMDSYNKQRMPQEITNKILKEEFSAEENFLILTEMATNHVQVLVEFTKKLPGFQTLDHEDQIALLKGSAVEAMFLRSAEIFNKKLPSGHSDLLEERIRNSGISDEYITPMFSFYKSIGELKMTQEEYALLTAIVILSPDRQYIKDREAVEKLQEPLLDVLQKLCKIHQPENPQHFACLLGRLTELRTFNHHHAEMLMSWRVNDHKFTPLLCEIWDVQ
Sequence of Peroxisome proliferator-activated receptor delta (Homo sapiens) (Q03181 whole entry, looked up): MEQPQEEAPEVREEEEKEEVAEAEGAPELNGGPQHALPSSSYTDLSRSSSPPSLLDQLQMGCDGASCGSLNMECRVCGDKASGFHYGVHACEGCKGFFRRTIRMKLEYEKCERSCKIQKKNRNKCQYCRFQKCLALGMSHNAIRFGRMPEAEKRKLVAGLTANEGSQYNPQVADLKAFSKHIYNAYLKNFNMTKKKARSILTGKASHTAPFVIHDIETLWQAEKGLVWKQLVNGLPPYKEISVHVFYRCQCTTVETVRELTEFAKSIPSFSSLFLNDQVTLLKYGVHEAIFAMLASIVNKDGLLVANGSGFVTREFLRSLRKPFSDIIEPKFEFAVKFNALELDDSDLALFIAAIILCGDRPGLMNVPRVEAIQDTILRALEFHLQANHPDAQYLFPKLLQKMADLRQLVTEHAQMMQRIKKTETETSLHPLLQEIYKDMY

For `C=C(C)C(=O)OCCCCCC`, the Potency entry in assay [1], in [2], in assay [4], in assay [5], in assay [6] and in assay [8] was “inactive” in each case. Besides, the Potency entry in [10], in [11], in [12], in assay [13] and in assay [14] was “inactive” each time. Also, the result in assay [3], in assay [7] and in assay [9] was inactive.
Consider `C[C@@H]1O[C@@H](OC[C@H]2O[C@@H](Oc3c(-c4ccc(O)c(O)c4)oc4cc(O)cc(O)c4c3=O)[C@H](O)[C@@H](O)[C@@H]2O)[C@H](O)[C@H](O)[C@H]1O`, for which the Potency result in [1], in assay [15], in assay [2], in [16], in assay [5] and in [6] was “inactive” each time. Besides, the Potency entry in assay [8], in assay [10], in [11], in assay [12], in assay [13] and in [14] was “inactive” each time. Besides, the result in assay [7], in assay [9] and in assay [17] was inactive.
Turning to `CCCCCCCCCCCCN`, the Potency entry in assay [15], in assay [2] and in assay [4] was “inactive” each time. In addition, the call in assay [3], in [9] and in assay [17] was inactive. Further, the Potency result in assay [5] was “inactive and 24.3 µM (active)”; in [6], “inactive and 43.6 µM (active)”; in assay [8], “inactive and 19.5 µM (active)”; in assay [10] it was “inactive and 49 µM (active)”; in assay [11] it was “inactive and 43.6 µM (active)”; in assay [12], “inactive and 49 µM (active)”.
For the compound `Cc1cc(O)cc(C)c1Cl`, the Potency entry in assay [1], in [2], in assay [18], in assay [16], in [4] and in [5] was “inactive” in each case. Moreover, the Potency result in [6], in assay [8], in [10], in assay [11] and in assay [12] was “inactive” in each case. For the same compound, the compound was classed as inactive in assay [3], in assay [7], in assay [9] and in [17].
With `CC(C)NCC(O)COc1cccc2ccccc12` (stereo unspecified), the Potency entry in [1], in [15], in assay [2], in assay [16], in [5] and in assay [6] was “inactive” each time. For the same compound, the Potency result in assay [8], in assay [11], in assay [12], in assay [13] and in assay [14] was “inactive” in each case. Besides, the result in assay [7], in [19] and in [20] was inactive. Further, the Potency in [10] is 49.5 µM (active) and 21.9 µM (active).
For the compound `CN(CCOc1ccc(CC2SC(=O)NC2=O)cc1)c1ccccn1` (stereo unspecified), the Potency entry in [15], in [2], in [16], in assay [5], in [6] and in [8] was “inactive” in each case. Also, the Potency result in assay [10], in assay [11] and in [12] was “inactive” throughout. Also, the Potency in assay [4] was 21.6 µM (active) and inactive. Further, the call in assay [7], in [19] and in assay [20] was inactive.
For `O=S(=O)(O)c1cc(S(=O)(=O)O)c2c(N=Nc3ccccc3)c(O)ccc2c1`, the Potency in assay [1] is 24.4 µM (active) and 27.3 µM (active); in [2], 21.8 µM (active) and 21.7 µM (active). Besides, the Potency result in assay [15], in assay [16], in assay [4], in [5], in assay [6] and in assay [8] was “inactive” throughout. The Potency result in assay [10], in assay [11], in assay [12], in [13] and in assay [14] was “inactive” in each case. Besides, the call in assay [7], in assay [9], in assay [17], in assay [19] and in [20] was inactive.
Take `CS(=O)(=O)Nc1ccc([N+](=O)[O-])cc1Oc1ccccc1`: the Potency result in [1], in [15], in [2], in assay [5], in assay [6] and in [8] was “inactive” in each case. The Potency result in assay [10], in assay [11], in assay [12], in [13] and in assay [14] was “inactive” each time. Moreover, in [7], the compound was called inactive.
Turning to `CC(=O)[C@@]1(O)CC[C@H]2[C@@H]3CCC4=CC(=O)CC[C@]4(C)[C@H]3CC[C@@]21C`, the Potency entry in assay [2], in [5], in [6], in [8], in assay [10] and in assay [11] was “inactive” throughout. For the same compound, the Potency result in assay [12] is “inactive”. Moreover, the outcome in assay [7] and in assay [9] was inactive.
Consider `CCCCCCCCCCC=CC1CC(=O)OC1=O` (stereo unspecified), for which the Potency result in assay [2], in [5], in assay [6], in assay [8], in assay [10] and in assay [11] was “inactive” in each case. The Potency entry in [12], in [13] and in [14] was “inactive” throughout. The call in assay [7], in assay [9], in assay [19] and in [20] was inactive.
